Out of some 330,000 compounds screened, about 1,400 (0.42%) were called active. This excerpt belongs to a sample that is enriched for actives. Unmarked numbers belong to inactive results.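 The calls were made as follows: active = inhibition above its plate's threshold, mean inhibition of all tested compounds on the plate plus 3 SD (cut at about 37% in these data); inactive = the rest.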
Each compound was assayed against Orexin/Hypocretin receptor type 1 (Homo sapiens) (UniProt O43613) (assay: OX1R (HCRTR1) antagonists, primary screen, fluorescence, CHO/OX1R cells, Fluo-8 calcium, orexin A (AID 434989;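 also: 0% = orexin A challenge wells and 100% = SB-334867-A antagonist wells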)). Conditions: Fluo-8 calcium fluorescence, at 5 µM, active compounds read high.
Chain of Orexin/Hypocretin receptor type 1 (Homo sapiens) (O43613 whole entry, looked up): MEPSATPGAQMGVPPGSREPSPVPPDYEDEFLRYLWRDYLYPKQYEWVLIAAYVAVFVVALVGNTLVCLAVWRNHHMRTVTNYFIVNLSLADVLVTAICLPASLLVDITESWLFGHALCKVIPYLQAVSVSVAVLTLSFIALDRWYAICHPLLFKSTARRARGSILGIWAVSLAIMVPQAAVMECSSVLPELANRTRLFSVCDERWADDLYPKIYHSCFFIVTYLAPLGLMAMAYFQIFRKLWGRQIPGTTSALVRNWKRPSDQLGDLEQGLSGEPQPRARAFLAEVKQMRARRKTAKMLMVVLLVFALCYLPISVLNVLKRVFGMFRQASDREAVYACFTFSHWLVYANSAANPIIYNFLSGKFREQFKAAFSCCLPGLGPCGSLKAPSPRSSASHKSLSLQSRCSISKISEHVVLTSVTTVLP
Work on `O=c1c2ccccc2nc2n1C(CSc1ccc(F)cc1)CN2` (stereo unspecified) yielded an inhibition of -5.98%. `Cn1c(/C(C#N)=C2/CCCCCN2)nc2ccccc21` showed an inhibition of -27.9%. For `CC(C)(C)OC(=O)C[C@@H]1C/C=C\C[C@@H](CC(=O)N(CCO)Cc2ccccc2)C(=O)N[C@H](Cc2ccccc2)COC1=O`, the inhibition was -33.6%. `Cc1ccc(S(=O)(=O)N2[C@@H](c3cccc(Cl)c3)C(C(=O)O)=CC[C@H]2c2ccc(Cl)c(Cl)c2)cc1` gave an inhibition of 42%. Work on `CC(C)(C)OC(=O)C[C@@H]1C/C=C\C[C@@H](CC(=O)N[C@H](CO)Cc2ccccc2)C(=O)NCCOC1=O` yielded an inhibition of 2.53%. In the case of `Cn1nccc1C(=O)NC1CCCc2c1cnn2-c1ccccc1F` (stereo unspecified), the inhibition is reported as 8.33%. `CCNC(=O)CSc1nc(-c2ccccc2)cs1` was tested, and the inhibition was 4.28%. `Cc1cc(C)cc(NC(=O)C2CCCN2S(=O)(=O)c2cccc3cccnc23)c1` (stereo unspecified) was tested, and the inhibition was 104% (active). With `Cc1ccccc1OCC(=O)Nc1ccc(N2CCN(C(=O)C(C)C)CC2)c(Cl)c1` the inhibition was 47.2% (active). `COC(=O)[C@]1(Cc2ccccc2)N[C@H](CN(C)S(=O)(=O)c2ccc(OC(F)(F)F)cc2)[C@@H]2C(=O)N(C)C(=O)[C@@H]21` gave an inhibition of -30.2%. Compound `CCN(CC)S(=O)(=O)c1ccc(N(C)CCc2ccc(OC)c(OC)c2)nc1` has an inhibition of -17%. `Cc1ccc(N2C(=O)N3[C@@H]4c5ccccc5OC[C@@H]4[C@@H](c4ccccc4)[C@@]3(C)C2=O)cc1` was tested, and the inhibition was -30.9%. `COc1ccc(CNc2nc(NCc3ccc(OC)cc3)c3ncn(C4CCCC4)c3n2)cc1` gave an inhibition of -5.92%. `C=CC[C@@H](CC(=O)NCCO)C(=O)N[C@H](C)COC(=O)[C@@H](CC=C)CC(=O)OC(C)(C)C` was tested, and the inhibition was 1.19%. With `CCOC(=O)Cn1c(-c2cccnc2Cl)nc2ccccc21` the inhibition was -7.78%. `CCCCCCCCCCOC(=O)Cn1c(COc2cccc(OC)c2)[n+](C)c2ccccc21` was tested, and the inhibition was 41.4% (active). `COc1ccc(NS(=O)(=O)c2ccc(C(=O)Nc3c(C)n(C)n(-c4ccccc4)c3=O)cc2)cc1` gave an inhibition of 1.25%. Compound `CCC(=O)N1CCN(c2ccccc2NC(=O)COc2cccc(C)c2C)CC1` has an inhibition of -25.6%. For `CC(C#N)OC(=O)c1cccnc1SCC(=O)Nc1ccc2c(c1)OCO2` (stereo unspecified), the inhibition was -1.89%. `COc1ccc(C2=Nn3c(nnc3-c3ccccc3OC)SC2)cc1OC1CCCC1` showed an inhibition of -19.5%. In the case of `CCn1c(COc2cccc(OC)c2)nnc1SCC(=O)N1CCOCC1`, the inhibition is reported as -6.58%. For `CCN(CC)C(=O)[C@H]1CC(CC(=O)NCc2ccco2)C(=O)N2CCc3c([nH]c4ccccc34)[C@]12C` (stereo partly specified), the inhibition was -11.1%. Work on `CNS(=O)(=O)c1ccc(N2CCCC2=O)c([N+](=O)[O-])c1` yielded an inhibition of -6.08%. Compound `COc1ccc(CNC(=O)C[C@H]2C[C@H](C(=O)N3CCOCC3)[C@@]3(CCC4CCCC4)c4[nH]c5ccc(Cl)cc5c4CCN3C2=O)cc1OC` has an inhibition of 19.8%. Compound `CC(C)(C)OC(=O)C[C@@H]1C/C=C\C[C@@H](CC(=O)NCCO)C(=O)N[C@H](Cc2c[nH]c3ccccc23)COC1=O` has an inhibition of -10.6%. Work on `Cc1cc(C(=O)NC2CCCc3c2cnn3-c2cccc(C)c2C)c(C)o1` (stereo unspecified) yielded an inhibition of 26.6%. With `O=C(COC(=O)c1ccc(F)c(S(=O)(=O)N2CCOCC2)c1)NCc1ccc2c(c1)OCO2` the inhibition was 4.89%. `Cc1ccc(S(=O)(=O)NCC(=O)NNC(=O)c2ccc(Br)cc2)cc1C` was tested, and the inhibition was -11.2%. Compound `CC1O[C@H](OC2C(COC3OC(CO)C(O)[C@H](O)C3O)OC(OC3CC[C@]4(C)C(CC[C@@]5(C)[C@@H]4C=C[C@]46OC[C@@]7(CCC(C)(C)C[C@H]74)C(O)C[C@@]56C)C3(C)C)C(O)C2O)C(O)C(O)C1O` (stereo partly specified) has an inhibition of -2.45%. `CCOC(=O)C1=CN(Cc2ccc(Br)cc2)S(=O)(=O)N(C)C1C` (stereo unspecified) showed an inhibition of -12.4%. In the case of `CCCCCCCCCCOC(=O)Cn1c(COc2ccc(C)cc2)[n+](C)c2ccccc21`, the inhibition is reported as 51.1% (active). For `O=C(N/N=C/c1c(Cl)[nH]c2ccccc12)c1sc2ccccc2c1Cl`, the inhibition was 92.7% (active). For `C[C@H](CO)N1C[C@H](C)[C@@H](CN(C)S(=O)(=O)c2ccc(F)cc2)Oc2c(NC(=O)Nc3ccccc3)cccc2C1=O`, the inhibition was -5.33%. With `CC(C)(C)NS(=O)(=O)NC(=O)C1=C(N2CCCC2)COC1=O` the inhibition was -2.12%. Work on `O=C(Nc1cc(S(=O)(=O)N2CCOCC2)ccc1N1CCOCC1)c1c(F)cccc1Cl` yielded an inhibition of -20%. For `O=C(Nc1ccc(C(=O)N2CCCCC2)cc1)c1cccc([N+](=O)[O-])c1`, the inhibition was 1.86%. With `O=C(Nc1ccc2ccccc2c1)Nc1ccc2snnc2c1` the inhibition was 41.4% (active). In the case of `CCCCNc1c(-c2ccc(OC)c(Sc3ccc(OC)cc3)c2)nc2ccc(Cl)cn12`, the inhibition is reported as -30.4%. In the case of `CN(C(=O)c1cccc(NC(=O)Cc2cccc([N+](=O)[O-])c2)c1)C1CCCCC1`, the inhibition is reported as -12.3%. `O=C(NN=C1CCC(=NNC(=O)c2cccnc2)CC1)c1cccnc1` showed an inhibition of -6.2%. With `Cc1cc(N2CCCC2=O)cc(C)c1S(N)(=O)=O` the inhibition was 44.7% (active). Work on `CCCCn1c(N)c(N(CCOC)C(=O)c2cccc(OCc3ccccc3)c2)c(=O)[nH]c1=O` yielded an inhibition of -25.9%. `O=C(Cn1ccc2cc(S(=O)(=O)N3CCCC3)ccc21)NCc1ccccc1` gave an inhibition of -25.5%. In the case of `C[C@]12c3[nH]c4ccc(Cl)cc4c3CCN1C(=O)[C@@H](CC(=O)NCCCn1ccnc1)C[C@@H]2C(=O)N1CCOCC1`, the inhibition is reported as -3.04%. `COc1cccc(/C=N/NC(=O)c2[nH]nc3c2CCc2ccccc2-3)c1O` was tested, and the inhibition was 38.6% (active). With `COc1cc(NS(=O)(=O)c2ccc(NC(C)=O)cc2)cc(OC)c1` the inhibition was 9.3%. `CCc1ccccc1OCC(=O)Nc1ccc2c(c1)OCCO2` was tested, and the inhibition was 3.6%. In the case of `O=c1c2ccccc2nc2n1C(CSCc1ccccc1)CS2` (stereo unspecified), the inhibition is reported as -3.31%. With `Cc1cccc(OCC(=O)OCC(=O)Nc2ccc(Cl)cn2)c1` the inhibition was -10.8%. `COc1ccc(NC(=O)CNc2cc(S(=O)(=O)N3CCOCC3)ccc2N2CCOCC2)c(OC)c1` gave an inhibition of -10.3%. With `COc1ccc(N2CCN(C(CNS(=O)(=O)c3ccc(C)cc3)c3ccccc3)CC2)cc1` (stereo unspecified) the inhibition was -26.8%. With `N#Cc1nc(-c2cccc3ccccc23)oc1N` the inhibition was 56% (active). With `O=C(O)c1ccc2c3c(cccc13)C(=O)N(OS(=O)(=O)c1ccccc1)C2=O` the inhibition was -7.84%. `CCN1/C(=C\c2ccc3ccccc3[n+]2CC)Sc2cc(C)ccc21` was tested, and the inhibition was 54.6% (active). Work on `Cc1ccc(C(=O)OCc2nc(N)nc(Nc3ccccc3C)n2)cc1` yielded an inhibition of -15.1%. `CC(=O)NC(Cc1c[nH]c2ccccc12)C(=O)O` (stereo unspecified) was tested, and the inhibition was -1.34%. With `Cc1cccc(NC(=O)Nc2cccc(Oc3c(F)c(F)c(F)c(F)c3F)c2)c1` the inhibition was 50.4% (active). In the case of `O=C(Nc1nccs1)C1CCCN1S(=O)(=O)c1cccc2cccnc12` (stereo unspecified), the inhibition is reported as -11.2%. In the case of `Nc1nc(COC(=O)CCC(=O)c2ccc(Cl)cc2)nc(Nc2ccccc2)n1`, the inhibition is reported as 67.8% (active). With `CN(C)C(=O)CCc1ccc2c3c([nH]c2c1)[C@]1(CCC2CCCC2)[C@@H](C(=O)N2CCOCC2)C[C@H](CC(=O)NCc2ccco2)C(=O)N1CC3` the inhibition was -19.7%. In the case of `COc1cccc(NC(=O)NCc2ccc(F)cc2)c1`, the inhibition is reported as -1.97%. For `CCC(C(=O)Nc1ccc2c(c1)OCCO2)c1ccccc1` (stereo unspecified), the inhibition was 3.71%. With `COc1ccccc1/C=N/Nc1nc(C)c(C(C)=O)s1` the inhibition was -4.69%. With `FC(F)(F)C1CCCN(c2nsc3ccccc23)C1` (stereo unspecified) the inhibition was 46.1% (active). For `O=c1c2ccccc2nc2n1C(CSCc1cccc(C(F)(F)F)c1)CS2` (stereo unspecified), the inhibition was 45.5% (active). `Fc1ccccc1-c1cc2cc3c(cc2cn1)OCO3` was tested, and the inhibition was 38.1%. Compound `C=CC[C@H](CC(=O)OC(C)(C)C)C(=O)OC[C@H]1CCCN1C(=O)[C@H](CC=C)CC(=O)N(CCO)Cc1ccccc1` has an inhibition of -15.6%. With `CCCCNC(=O)C(C)N(CCN(C)C)C(=O)CCCN1C(=O)NC(c2ccc(Cl)cc2)C(C(=O)OCc2ccccc2)=C1C` (stereo unspecified) the inhibition was -28.8%. For `CCOc1ccc(N2CC(C(=O)NCCN3C(=O)S/C(=C\c4cccnc4)C3=O)CC2=O)cc1` (stereo unspecified), the inhibition was -17.9%. Work on `O=C(CSc1nnc(-c2ccncc2)o1)Nc1cccc(Cl)c1` yielded an inhibition of -0.1%. Compound `CC(=O)N(O)CCCCCNC(=O)CCC(=O)N(O)CCCCCNC(=O)CCC(=O)N(O)CCCCCNC(=O)CCC(=O)O` has an inhibition of -5.54%. For `Cc1cccc(C(=O)N[C@H](C(=O)NCc2cccs2)C(C)C)c1`, the inhibition was -7.31%. With `CC(Sc1nncn1C)C(=O)NCCC1=CCCCC1` (stereo unspecified) the inhibition was -6.11%. With `Cc1ccc(NC(=O)COC(=O)C2CC2)cc1S(=O)(=O)N1CCOCC1` the inhibition was 0.29%. Compound `CN[C@H](C(=O)NC[C@H]1O[C@@H](n2cnc3c(N)ncnc32)[C@H](O)[C@@H]1O)[C@@H](C)OCc1ccccc1` has an inhibition of -13.1%. In the case of `Cc1ccc(S(=O)(=O)Nc2ccc3c(c2)C(=O)N([C@H](C)CO)C[C@@H](C)[C@@H](CN(C)C(=O)Nc2cccc4ccccc24)O3)cc1`, the inhibition is reported as 1.83%. `COc1cc(/C=C2/SC(=S)N(Cc3ccccc3)C2=O)cc(OC)c1O` gave an inhibition of 31.2%. `O=C(NCCN1C(=O)S/C(=C\c2cccnc2)C1=O)c1cccc(OC(F)F)c1` showed an inhibition of -28.3%. `CC(NC(=O)COC(=O)Cn1cc(C(F)(F)F)ccc1=O)c1ccccc1` (stereo unspecified) showed an inhibition of -5.69%. `COc1ccccc1N(CCOc1ccccc1)S(=O)(=O)c1ccccc1` showed an inhibition of -0.89%. For `CC1(C)C[C@H]2C3=CCC4[C@@]5(C)CC[C@H](O)[C@](C)(CO)C5CC[C@@]4(C)[C@]3(C)C[C@@H](O)[C@@]2(CO)[C@@H](O)[C@@H]1O` (stereo partly specified), the inhibition was -0.97%.
